Source: PubChem BioAssay AID651597 (National Center for Advancing Translational Sciences (NCATS), 2012)
Among all 1,100 compounds or so, about 390 (35%) were called active. Another 30% or so got no clear call; they are omitted. Calls follow the shape of the dose curve; as a rule, active = well fitted inhibition curve with a large enough effect; inconclusive = small, poorly fitted or top-dose-only effect; inactive = flat fitted curve, though single readings scatter. Some of the results follow.

target: Luciferin 4-monooxygenase (Photinus pyralis) (UniProt P08659); test: qHTS of Nrf2 Activators: Hit Validation in Secondary FLuc Assay; conditions: firefly luciferase inhibition counter-screen, luminescence; series mostly up to 57.5 µM; also: nearly all actives have a fitted effect of over 65% in size
Source text: Many diseases have some form of oxidative stress injury and ties to inflammation, causing a host of problems for the patient. The antioxidant response element (ARE) plays an important role in alleviating the harmful effects of oxidative stress. The antioxidant response element (ARE) is a transcriptional regulatory element involved in the activation of genes coding for a number of antioxidant proteins and detoxifying enzymes. These enzymes work in concert to protect tissues from oxidative insults and chemical toxicities in human hepatocytes and immune cells. The protective effects of ARE activation are primarily triggered through Nrf2 (NF-E2-related factor) binding to and activating AREs. It is known that Nrf2 controls the production of over 250 antioxidant and detoxification proteins (Hu et al., 2006), thereby protecting tissues by increasing cellular antioxidant content and suppressing inflammatory signaling pathways. The transcription factor Nrf2 is a central link between oxidative chemicals, such as phenolic antioxidants and electrophilic compounds, and the activation of ARE. Nrf2 levels are constitutively low as a consequence of its interaction with Keap1, which targets its degradation (Zipper and Mulcahy, 2002). Electrophiles react with key cysteine residues in Keap1, releasing Nrf2 and allowing its translocation to the nucleus. Once within the nucleus, Nrf2 complexes with coactivators such as p300, and binds to the AREs to induce gene transcription of cytoprotective enzymes, resulting in the prevention of toxicity. Activation of Nrf2 protects tissues by increasing cellular antioxidant content and suppressing inflammatory signaling pathways. Identifying novel and potent Nrf2 activators by using the AREc32 cell line to detect ARE activation by small molecules will lead to the identification and development of probes to study protective pathways in multiple tissues. These specific probes are essential to study the ARE pathway, and eventually to determine whether this pathway does activate genes that could protect against a host of diseases, including cardiovascular diseases, obesity, diabetes, Alzheimer's, and Parkinson's disease.
This project's aim is to identify novel and potent Nrf2 activators by using the AREc32 cell line to detect ARE activation by small molecules, which will lead to the identification and development of probes to study the ARE pathway. In this counter assay, we aim to identify false positive as identified from this primary assay using an FLuc assay with an inhibiting read-out.
NIH Chemical Genomics Center [NCGC]
NIH Molecular Libraries Probe Centers Network [MLPCN]
Assay Submitter (PI): Curtis Klaassen, University of Kansas Medical Center
Assess whether an activator in the primary assay potentially causes such activation by inhibitor-induced stabilization of the firefly luciferase reporter enzyme by determining whether it inhibits firefly luciferase in the presence of Km concentrations of its substrates (ATP and D-luciferin).
Potency is read from the fitted curve at half-maximal effect.

| SMILES | Potency |
| --- | --- |
| CCCNC(=O)c1ccc(S(=O)(=O)c2ccc(OC)cc2)c([N+](=O)[O-])c1 | inactive |
| COc1ccc2c(c1)Cc1c-2cc(Br)c(N)c1Br | inactive |
| Cc1cccc(C)c1OCC(=O)N/N=C/C=C/c1ccco1 | inactive |
| CC1Oc2ccccc2OC1C(=O)Nc1ccccn1 (stereo not drawn) | inactive |
| CCCN(C(=O)c1ccco1)c1nnc(-c2ccccc2C)s1 | 6.75 µM (active) |
| O=[N+]([O-])c1ccc(/C=C/c2ccc3cccc([N+](=O)[O-])c3n2)cc1 | inactive |
| Cc1ccccc1CS(=O)(=O)c1cnc2ccccc2n1 | inactive |
| COc1ccc(Nc2nc(C)nc3sc4c(c23)CCC4)cc1O | inactive |
| COC(=O)[C@@]1(Sc2ccc(C)cc2)CC(=O)N(C(=O)/C=C/c2ccccc2)[C@@H]1c1ccccc1 | inactive |
| Cc1cc(Cl)cc2sc(NC(=O)c3ccco3)nc12 | 1.69 µM (active) |
| Cc1c(=O)n(OCc2ccccc2)c2ccccc2[n+]1[O-] | inactive |
| O=C(NN/C(=N/S(=O)(=O)c1ccc(Cl)cc1)c1ccccc1)c1cccc(Cl)c1 | 3.01 µM (active) |
| CCN(C(=O)Cn1nnc2sc(-c3ccccc3)cc2c1=O)c1cccc(C)c1 | 12 µM (active) |
| O=C(Nc1ccc(F)cc1)c1sccc1SCc1cccc(C(F)(F)F)c1 | inactive |
| Clc1ccsc1-c1csc(-c2cccnc2)n1 | 3.38 µM (active) |
| NC(=O)c1c(NC(=O)c2ccco2)sc2c1CCC2 | 2.13 µM (active) |
| O=C(Nc1ccccc1)Nc1cccc2nsnc12 | 2.69 µM (active) |
| CC(C)(C)SCCNC(=O)/C=C/c1cccc([N+](=O)[O-])c1 | inactive |
| O=C(NC(=S)Nc1ccccc1O)c1ccccc1Cl | 8.49 µM (active) |
| COC(=O)c1c(NC(=O)c2ccccc2)sc(C(N)=O)c1C | inactive |
| O=C(CC(=O)c1ccccn1)c1ccccc1 | 5.36 µM (active) |
| O=c1oc2ccc(Cl)cc2nc1/C=C(\O)c1ccco1 | inactive |

| SMILES | Potency |
| --- | --- |
| C[n+]1c2n(c3ccccc31)N=C(c1ccccc1)CS2 | inactive |
| COCCn1c(C(F)(F)F)ccc(NC(=O)c2ccccc2)c1=O | 4.78 µM (active) |
| CC1CCN(CC2C(=O)O[C@@H]3C[C@@]4(C)CCC[C@H](C)C4=C[C@H]23)CC(C)(C)C1 (stereo partly drawn) | inactive |
| COc1ccccc1NC(=O)c1ccc(Cl)c(S(=O)(=O)NCc2ccco2)c1 | inactive |
| Cc1cc(=O)n2nc(-c3ccccc3)sc2c1C#N | 23.9 µM (active) |
| O=[N+]([O-])c1ccccc1/C=N/Nc1nccnc1Cl | 13.5 µM (active) |
| c1coc(-c2ccnc3nc(-n4cccc4)nn23)c1 | inactive |
| CCOC(=O)c1cnc(-c2ccccc2)nc1-c1ccccc1 | inactive |
| COc1ccccc1-c1nnc(NC(C)=O)s1 | 2.69 µM (active) |
| O=[N+]([O-])c1ccccc1/C=C/C=N/n1c(-c2ccco2)n[nH]c1=S | 7.57 µM (active) |
| O=C(/C=C/c1ccc2c(c1)OCO2)c1ccc(O)cc1O | 1.9 µM (active) |
| O=C(CCS(=O)(=O)c1ccccc1)Nc1nc(-c2ccccn2)cs1 | inactive |
| O=C(N=Nc1c(O)[nH]c2ccccc12)c1ccco1 | 3.01 µM (active) |
| O=C(CN1CCN(Cc2ccccc2)CC1)N/N=C\C=C/c1ccco1 | inactive |
| c1ccc(-c2cc3c(ccc4nonc43)nn2)cc1 | inactive |
| Cn1ccsc1=NC(=O)c1ccc([N+](=O)[O-])o1 | inactive |
| N#C/C(=C(/O)c1ccco1)c1nc2ccccc2[nH]1 | 3.79 µM (active) |
| Cc1ccc(CNC(=O)c2sccc2-n2cccc2)cc1 | inactive |
| COc1ncccc1-c1cc2nc(NCCNC(C)=O)n(C)c(=O)c2s1 | 15.1 µM (active) |
| Fc1cc(F)c2nc(Nc3nc4cc5c(cc4s3)OCO5)sc2c1 | 5.36 µM (active) |
| COC1=C(C)C(O)=C(C(=O)/C=C/c2ccccc2)C(=O)C1(C)C | inactive |
| N#Cc1c(-c2ccco2)cc(-c2ccccn2)nc1N | 12 µM (active) |

| SMILES | Potency |
| --- | --- |
| Cc1cccc2nc3c(nc12)-c1ccccc1C3=O | inactive |
| N#Cc1nc(-c2ccc(F)cc2)oc1NCc1ccco1 | inactive |
| CCC(CC)c1nnc(NC(=O)/C=C/c2ccco2)s1 | inactive |
| Clc1ccc(C=Cc2ccccn2)cc1 | 0.379 µM (active) |
| O=C(N/N=C/c1ccco1)Nc1ccccc1 | 10.7 µM (active) |
| c1ccc(CNc2nc(NCc3ccco3)nc(N3CCOCC3)n2)cc1 | inactive |
| O=C1S/C(=C\C=C\c2ccco2)C(=O)N1c1ccc(O)cc1 | 9.53 µM (active) |
| CSc1ccc(-c2cc(=O)c3ccccc3o2)cc1 | 1.2 µM (active) |
| COc1cccc(-c2nc(-c3ccccc3)no2)c1 | 0.151 µM (active) |
| CC(C)OC(=O)c1cn(-c2ccccc2)nc1-c1ccco1 | 6.75 µM (active) |
| Cc1cc(=O)oc2cc(NC(=O)c3ccccc3Cl)ccc12 | 5.36 µM (active) |
| O=C(CSc1nccc(-c2cccs2)n1)Nc1ccc(F)c(Cl)c1 | inactive |
| Cc1cccc(NC(=O)C2CC(=O)N/C(=N/N=C/c3ccco3)S2)c1 (stereo not drawn) | inactive |
| Cn1c(/C=C/c2cccc(Br)c2)nc2ccccc2c1=O | 10.7 µM (active) |
| O=C(N/N=C\c1ccco1)Nc1cccc(Cl)c1 | 8.49 µM (active) |
| Cc1noc(C)c1COc1ccccc1C(=O)NNC(=O)c1ccccc1F | inactive |
| COc1ccc(Cc2c(-c3ccccc3)nc3c4ccccc4ccn23)c(C)c1 | 3.01 µM (active) |
| Cc1cc(SCC(=O)N/N=C/c2ccco2)nc2ccccc12 | inactive |
| CC(C)c1ccc(NC(=O)c2sccc2-n2cccc2)cc1 | 10.7 µM (active) |
| CN1C2CCC1/C(=C\c1ccccc1)C(=O)/C2=C\c1ccccc1 | inactive |
| O=C(NC(=S)Nc1cnc2ccccc2c1)c1ccccc1 | 3.38 µM (active) |
| Cc1cc(C)c(C#N)c(OCC(=O)c2ccccc2)n1 | inactive |

| SMILES | Potency |
| --- | --- |
| Cc1ccc(-c2nc(NCc3ccco3)c3ccccc3n2)cc1 | 10.7 µM (active) |
| O=C(Nc1cccn2ncnc12)c1cccc(C(F)(F)F)c1 | inactive |
| O=C1C(=C2CCc3ccccc32)Cc2ccccc21 | 0.301 µM (active) |
| O=C(Nc1cnc2ccccc2c1)c1ccco1 | 1.35 µM (active) |
| Cc1cccc(-c2nnc(-c3cccc4ccccc34)o2)c1 | 0.675 µM (active) |
| Brc1ccc(-c2nnc(-c3cccnc3)c3conc23)cc1 | inactive |
| CCN1C(=O)/C(=C\c2ccco2)C(C(=O)OC)=C1C | inactive |
| CCNc1ccc(-c2nc(-c3ccco3)no2)cc1[N+](=O)[O-] | 0.19 µM (active) |
| COCCNC(=O)c1ccc(-n2c(-c3ccccc3)cc3c2CCC(C)C3)cc1 (stereo not drawn) | inactive |
| COc1ccccc1C(=O)NCc1nc2cccnc2n1Cc1ccc(F)cc1 | inactive |
| Cc1cc(NC(=O)CC(C)(C)C)nc2c1c(=O)oc1ccccc12 | inactive |
| Cc1cc(NCc2ccco2)n2c(nc3ccccc32)c1C#N | inactive |
| O=[N+]([O-])c1cnc(Nc2ccc(Cl)cn2)c([N+](=O)[O-])c1 | inactive |
| c1ccc(N2CC3COc4ccccc4C3=N2)cc1 (stereo not drawn) | 4.26 µM (active) |
| O=C(Nc1ncc2c(n1)-c1ccccc1CC2)c1cccs1 | 10.7 µM (active) |
| Cc1cc(C)cc(NC(=O)/C=C/c2ccc([N+](=O)[O-])s2)c1 | inactive |
| O=C(N/N=C/c1ccsc1)c1ccc2ccccc2n1 | 10.7 µM (active) |
| Clc1ccc(Br)cc1-c1nc(-c2ccncc2)no1 | 8.49 µM (active) |
| S=C(NNc1ccc2ccccc2c1)NC1CCCCC1 | 6.75 µM (active) |
| O=C(Nc1ccc2c(c1)C(=O)NC2=O)c1cccc(C(F)(F)F)c1 | inactive |
| Cc1cc(C)n(-c2nc3ccccc3c(=O)n2OCc2ccc(F)cc2)n1 | inactive |
| CN1c2ccsc2/C(=N/Nc2ccccc2)CS1(=O)=O | 7.57 µM (active) |

| SMILES | Potency |
| --- | --- |
| COc1cc(OC)cc(C(=O)O/N=C(\N)c2cccc(C)c2)c1 | 9.53 µM (active) |
| Cn1c(/C(C#N)=C(\O)c2cc(Cl)sc2Cl)nc2ccccc21 | inactive |
| O=[N+]([O-])c1ccc(/C=N/Nc2ccc3ccccc3c2)o1 | 1.69 µM (active) |
| CN1CCN(c2sc(S(C)(=O)=O)nc2S(=O)(=O)c2ccc(Cl)cc2)CC1 | inactive |
| CCn1c(/C=C/c2ccccc2)nc2ccccc2c1=O | inactive |
| O=C(CN1CC(=O)Oc2ccccc21)OCC(=O)c1ccc(F)cc1 | inactive |
| O/N=C/c1ccc2cccc(OCc3ccccc3)c2n1 | inactive |
| O=c1cc(-c2ccccc2)oc2ccc(Cl)cc12 | 0.849 µM (active) |
| CN(C)c1oc(/C=C/c2ccccc2)nc1C#N | 8.49 µM (active) |
| CSc1nnc(-c2ccco2)c(-c2ccco2)n1 | 4.78 µM (active) |
| C/C(=N\Nc1ccccn1)c1ccc(Br)s1 | 12 µM (active) |
| Cc1ccc(N=C2NC(=O)/C(=C/C=C/c3ccco3)S2)cc1 | 8.49 µM (active) |
| COc1ccc(Cl)cc1C(=O)O/N=C(\N)c1ccncc1 | inactive |
| COc1cc(OC)cc(-c2nc3ccccc3s2)c1 | 3.79 µM (active) |
| Cc1nc([N+](=O)[O-])c(Br)n1Cc1ccccc1 | inactive |
| Clc1cccc(Cc2c(-c3ccccc3)nc3c4ccccc4ccn23)c1 | 6.01 µM (active) |
| Cc1ccc(S(=O)(=O)c2nc(S(C)(=O)=O)sc2N2CCCCC2C)cc1 (stereo not drawn) | inactive |
| CC(=NNc1ccc2ccccc2n1)c1ccccc1O | 0.0169 µM (active) |
| Clc1cccc(Cc2c(-c3ccco3)nc3c4ccccc4ccn23)c1 | 1.9 µM (active) |
| COc1ccc(Cl)cc1C(=O)O/N=C(\N)c1ccccn1 | 10.7 µM (active) |
